Results filed as inconclusive are left out. Unless noted, calls come from the whole dose curve; as a rule, active = well fitted curve in either direction with a large enough effect (not every such curve was filed as active); inconclusive = small, poorly fitted or top-dose-only effect, or another doubt; inactive = flat fitted curve, though single readings scatter.
Legend:
[1] = AP1 Signaling Pathway (AID 357); conditions: ME-180 AP-1-bla reporter, EGF-induced, beta-lactamase ratio, 5 h; at 17.2 µM (top of the series) unless noted;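 note: ME-180 reporter cells stimulated with EGF at its EC50 level; % is set by controls: 0 for no effect and ±100 for the full control effect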
Summary of the method: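 Cells are seeded overnight, exposed to compound titrations and an EC50 level of EGF for 5 hours at 37 °C, then loaded with CCF4 dye for 2.5 hours. Beta-lactamase activity under the AP-1 element is read as a blue/green ratio.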

[2] = NFAT Signaling Pathway (AID 444); conditions: Jurkat NFAT-bla M1, carbachol, beta-lactamase ratio, 5 h; at 17.2 µM (top of the series) unless noted;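 note: carbachol stimulus at about its EC50 of 1 µM final; % is set by controls: 0 for no effect and ±100 for the full control effect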
Summary of the method: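 Jurkat cells carrying an NFAT-driven β-lactamase reporter and co-transfected muscarinic M1 receptor were treated with compound plus carbachol (1 uM final, an EC50 level) for 5 h at 37 °C. CCF4 loading followed for 1 h at RT; 460/530 nm ratio gave %activity.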

[3] = Stat Signaling Pathway (AID 446); conditions: ME-180 SIE beta-lactamase reporter, IL-6 stimulated, 5 h; at 17.2 µM (top of the series) unless noted;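 note: ME-180 cervical cancer cells given 40 pM IL-6 alongside compound; SIE-controlled beta-lactamase reporter measured as 460/530 nm FRET emission ratio; % is set by controls: 0 for no effect and ±100 for the full control effect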
Summary of the method: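 Screening format detects activators and inhibitors alike: ME-180 SIE-bla cells stimulated at 40 pM IL-6 for 5 hrs with compound, then dual-emission beta-lactamase read at 405 nm excitation.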

[4] = biological target: Glucocorticoid receptor (Homo sapiens) (UniProt P04150); assay: GR-GFP Redistribution (AID 450;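 active = compounds whose dose series gives a full or clear partial fitted curve of increased nuclear translocation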; note: potency is the fitted concentration of half-maximal effect)
Glucocorticoid receptor (Homo sapiens), sequence (P04150 whole entry, looked up): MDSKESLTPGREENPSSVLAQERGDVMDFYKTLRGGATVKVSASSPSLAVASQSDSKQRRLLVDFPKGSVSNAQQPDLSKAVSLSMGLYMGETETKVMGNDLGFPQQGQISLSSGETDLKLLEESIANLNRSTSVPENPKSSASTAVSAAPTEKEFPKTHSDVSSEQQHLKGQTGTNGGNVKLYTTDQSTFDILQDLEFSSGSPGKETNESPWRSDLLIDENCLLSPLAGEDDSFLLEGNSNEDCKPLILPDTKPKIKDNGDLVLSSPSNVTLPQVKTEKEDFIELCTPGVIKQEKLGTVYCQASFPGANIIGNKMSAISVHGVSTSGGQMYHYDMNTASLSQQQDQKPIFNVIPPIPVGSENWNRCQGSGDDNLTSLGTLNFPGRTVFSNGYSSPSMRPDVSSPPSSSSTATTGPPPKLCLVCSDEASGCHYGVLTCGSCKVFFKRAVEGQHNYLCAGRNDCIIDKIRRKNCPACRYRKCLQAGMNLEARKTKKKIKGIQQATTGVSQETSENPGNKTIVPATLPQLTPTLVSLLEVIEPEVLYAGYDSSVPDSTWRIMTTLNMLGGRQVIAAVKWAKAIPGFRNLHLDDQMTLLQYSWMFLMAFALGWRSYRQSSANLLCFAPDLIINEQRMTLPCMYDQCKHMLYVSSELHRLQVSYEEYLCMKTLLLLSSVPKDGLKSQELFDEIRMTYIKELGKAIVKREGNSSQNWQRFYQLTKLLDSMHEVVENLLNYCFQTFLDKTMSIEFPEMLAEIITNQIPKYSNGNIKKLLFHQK

Cc1ccc(C2/C(=C(/O)c3cnn(-c4ccccc4)c3C)C(=O)C(=O)N2CCN2CCOCC2)o1 (centres undefined)
inactive: activity change, negative = inhibition [1] -8.72% | activity change, negative = inhibition [2] 16.8% | activity, negative = inhibition [3] -14.9% | Potency [4] > 20.6 µM

CCOC(=O)c1ccc(CSc2ncn[nH]2)o1
inactive: activity change, negative = inhibition [1] 0.882% | activity change, negative = inhibition [2] -2.95% | activity, negative = inhibition [3] 5.39% | Potency [4] > 20.6 µM

COCCNc1ncnc2c1cnn2-c1ccc(Cl)cc1
inactive: activity change, negative = inhibition [1] -9.71% | activity change, negative = inhibition [2] -10.4% | activity, negative = inhibition [3] 2.93% | Potency [4] > 20.6 µM

CCCOC(=O)CSC1=C(C#N)C(c2ccccc2OC)C(C#N)C(=O)N1 (centres undefined)
inactive: activity change, negative = inhibition [1] -16.4% | activity change, negative = inhibition [2] 13.9% | activity, negative = inhibition [3] -22.7% | Potency [4] > 20.6 µM

CN(C)c1ccc(O)c2c1CC1CC3[C@@H](N(C)C)C(=O)C(C(N)=O)=C(O)[C@]3(O)C(=O)C1=C2O (some centres undefined)
inactive: activity change, negative = inhibition [1] 6.78% | activity change, negative = inhibition [2] 8.29% | activity, negative = inhibition [3] -13.5% | Potency [4] > 20.6 µM

CC(=O)Nc1cccc(NC(=O)CSc2nc(C)c(C)c(C)c2C#N)c1
inactive: activity change, negative = inhibition [1] -13.8% | activity change, negative = inhibition [2] 8.76% | activity, negative = inhibition [3] -4.2% | Potency [4] > 20.6 µM

CN1CCN(CCCCC(=O)c2ccccc2)CC1
inactive: activity change, negative = inhibition [1] 16.6% | activity change, negative = inhibition [2] -15.1% | activity, negative = inhibition [3] 9.37% | Potency [4] > 20.6 µM

Cc1nnc2n(-c3ccccc3)c(=O)c3c4c(sc3n12)CC(C)CC4 (centres undefined)
inactive: activity change, negative = inhibition [1] 3.4% | activity change, negative = inhibition [2] -3.87% | activity, negative = inhibition [3] -2.29% | Potency [4] > 20.6 µM

N#C/C(C(=O)NCc1ccccc1)=C1\SC(CCO)C(=O)N1c1ccccc1 (centres undefined)
inactive: activity change, negative = inhibition [1] -9.75% | activity change, negative = inhibition [2] 10.3% | activity, negative = inhibition [3] -2.91% | Potency [4] > 20.6 µM

CC(C)COc1nc2ccccc2nc1C(C#N)C(=O)NC1CCCCC1 (centres undefined)
inactive: activity change, negative = inhibition [1] -1.14% | activity change, negative = inhibition [2] 0.574% | activity, negative = inhibition [3] 5.36% | Potency [4] > 20.6 µM

CCOC(=O)c1ccccc1OCc1cc(/C=N/n2cncn2)ccc1OC
inactive: activity change, negative = inhibition [1] -21.7% | activity change, negative = inhibition [2] 8.94% | activity, negative = inhibition [3] -6.04% | Potency [4] > 20.6 µM

c1ccc(-n2ncc3c(NCC4CCCO4)ncnc32)cc1 (centres undefined)
inactive: activity change, negative = inhibition [1] -4.47% | activity change, negative = inhibition [2] -15.8% | activity, negative = inhibition [3] 2.07% | Potency [4] > 20.6 µM

Cc1c(C=NCCOCc2ccccc2)cnn1C
inactive: activity change, negative = inhibition [1] -2.81% | activity change, negative = inhibition [2] -4.41% | activity, negative = inhibition [3] 12.4% | Potency [4] > 20.6 µM

COc1ccc(CNC(=O)[C@H](C)NC(=O)C2CCN(S(=O)(=O)c3ccc(C)cc3)CC2)cc1
inactive: activity change, negative = inhibition [1] 0.123% | activity change, negative = inhibition [2] 0.0617% | activity, negative = inhibition [3] 2.4% | Potency [4] > 20.6 µM

COCCNc1nc2c(c(=O)n(C)c(=O)n2C)n1Cc1cccc(C(F)(F)F)c1
inactive: activity change, negative = inhibition [1] 13.5% | activity change, negative = inhibition [2] 5.18% | activity, negative = inhibition [3] 226% | Potency [4] > 20.6 µM

Cc1c(C2CC(=O)N(c3ccccc3)C2=O)[nH]n(-c2ccccc2)c1=O (centres undefined)
inactive: activity change, negative = inhibition [1] -2.21% | activity change, negative = inhibition [2] -3.65% | activity, negative = inhibition [3] 1.65% | Potency [4] > 20.6 µM

CCN(CC)CCN1C(=O)C(=O)/C(=C(/O)c2ccc(Cl)cc2)C1c1ccncc1 (centres undefined)
inactive: activity change, negative = inhibition [1] -3.59% | activity change, negative = inhibition [2] 22.9% | activity, negative = inhibition [3] 7.2% | Potency [4] > 20.6 µM

COc1ccc(/C(O)=C2/C(=O)C(=O)N(CCCN(C)C)C2c2ccco2)cc1Cl (centres undefined)
inactive: activity change, negative = inhibition [1] 9.29% | activity change, negative = inhibition [2] -5.99% | activity, negative = inhibition [3] 4.09% | Potency [4] > 20.6 µM

COC(=O)c1cc2c(=O)n3cccc(C)c3nc2n(Cc2cccnc2)c1=N
inactive: activity change, negative = inhibition [1] 7.65% | activity change, negative = inhibition [2] -10.7% | activity, negative = inhibition [3] 15.4% | Potency [4] > 20.6 µM

CCOC(=O)C1/C(=N\O)CC(C)(O)C(C(=O)OCC)C1c1ccc(N(C)C)cc1 (centres undefined)
inactive: activity change, negative = inhibition [1] 6.52% | activity change, negative = inhibition [2] 2.58% | activity, negative = inhibition [3] -4.68% | Potency [4] > 20.6 µM

CCOc1cc(C2Nc3ccccc3C(=O)N2c2ccccc2OC)ccc1O (centres undefined)
inactive: activity change, negative = inhibition [1] 18.3% | activity change, negative = inhibition [2] 6.73% | activity, negative = inhibition [3] 5.03% | Potency [4] > 20.6 µM

Cc1cccc(N2C(=O)CC(N3CCN(Cc4ccc(Cl)cc4)CC3)C2=O)c1 (centres undefined)
inactive: activity change, negative = inhibition [1] 1.23% | activity change, negative = inhibition [2] 6.12% | activity, negative = inhibition [3] 1.94% | Potency [4] > 20.6 µM

Nc1nc(NC(=O)c2cccs2)nn1-c1ccccc1
inactive: activity change, negative = inhibition [1] 4.21% | activity change, negative = inhibition [2] 7.64% | activity, negative = inhibition [3] -0.835% | Potency [4] > 20.6 µM

CCOC(=O)NC(Nc1cc(C)on1)(C(F)(F)F)C(F)(F)F
inactive: activity change, negative = inhibition [1] 20.3% | activity change, negative = inhibition [2] -2.55% | activity, negative = inhibition [3] 12.3% | Potency [4] > 20.6 µM

CCCCCOC(=O)C(C)c1c(C)[nH]c(=S)[nH]c1=O (centres undefined)
inactive: activity change, negative = inhibition [1] 7.28% | activity change, negative = inhibition [2] 6.16% | activity, negative = inhibition [3] -4.24% | Potency [4] > 20.6 µM

CCOC(=O)C(C#N)C(Cc1ccccc1)c1ccco1 (centres undefined)
inactive: activity change, negative = inhibition [1] -10.1% | activity change, negative = inhibition [2] -8.09% | activity, negative = inhibition [3] -9.08% | Potency [4] > 20.6 µM

Reference: PubChem BioAssay (NCATS)
